Assay results from PubChem BioAssay (Tox21).
A number with no mark means an inactive call. Results filed as inconclusive are left out. The source made the active and inactive calls. The call rests on the fitted dose curve; in most records, active means well fitted activation curve with a large enough effect in the repeat runs; inconclusive means weak or mixed curves; inactive means flat fitted curve, though single readings scatter.

Assay: A CellTox Green Cytotoxicity Assay to monitor cytotoxicity in HepG2 cells - 0 hour (AID 1224882); further: nearly all actives have a fitted effect of over 35% in size
Details: CellTox Green fluorescence; series mostly up to 76.8 µM; cytotoxicity: at the top concentration
Outline: (§1)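 Read-out is fluorescence of a cyanine dye excluded from live cells that stains DNA of dead HepG2 cells, with signal proportional to cytotoxicity. Plates were read at 0, 8, 16, 24, 32 and 40 h after compound addition.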
On the % scale 0 is the no-effect control and ±100 the full control effect.

| SMILES | cytotoxicity | Potency |
| --- | --- | --- |
| Nc1ccc(S(=O)(=O)Nc2ccnn2-c2ccccc2)cc1 | 3.97% [at 15.8 µM] | – |
| Nc1c2c(nc3ccccc13)CCCC2O (stereo not given) | -0.0325% [at 35.3 µM] | – |
| C[N+](C)(C)CCCCCC[N+](C)(C)C | – | inactive |
| CCc1ccc(O)c(OC)c1 | -4.85% | – |
| OC(CCN1CCCCC1)(c1ccccc1)C1CC2C=CC1C2 (stereo not given) | -0.121% [at 35.3 µM] | – |
| C=CCS(=O)(=O)O | 3.97% | – |
| CN(C(=O)c1c(O)c2ccccc2n(C)c1=O)c1ccccc1 | 1.27% [at 35.3 µM] | – |
| COC(=O)CCSCCC(=O)OC | 0.115% | – |
| CC(C)(O)C(=O)c1ccccc1 | -3.19% | – |
| CCCCCOC(=O)CCCCC | -11.9% | – |
| OCCOc1ccc(OCCO)cc1 | 3.22% | – |
| N[C@H]1CN(c2c(F)cc3c(=O)c(C(=O)O)cn(C4C[C@H]4F)c3c2Cl)CC12CC2 (stereo not given in full) | -0.115% [at 35.3 µM] | – |
| COc1ccc2c(c1)c(CC(=O)OCC(=O)O)c(C)n2C(=O)c1ccc(Cl)cc1 | -4.48% [at 35.3 µM] | – |
| COc1ccc2c(c1)CCCC2=O | 1% [at 35.3 µM] | – |
| OC[C@]1(O)OC[C@@H](O)[C@H](O)[C@@H]1O | – | inactive |
| NC(=O)Nc1ccccc1 | -0.121% | – |
| CCS(=O)(=O)c1ccc(OC)c(C(=O)OC)c1 | -11.3% [at 35.3 µM] | – |
| COc1ccc(CCN(C)CCCC(C#N)(c2cc(OC)c(OC)c(OC)c2)C(C)C)cc1OC (stereo not given) | 1.26% [at 35.3 µM] | – |

| SMILES | cytotoxicity | Potency |
| --- | --- | --- |
| CCCC(=O)O[C@]1(C(=O)CO)CC[C@H]2[C@@H]3CCC4=CC(=O)CC[C@]4(C)[C@H]3[C@@H](O)C[C@@]21C | -11.4% [at 35.3 µM] | – |
| CCCCCCOC(=O)CCCCC(=O)OCCCCCC | -5.67% | – |
| CCOC(C)(C)C | -7.14% | – |
| CCO/C([O-])=N/c1c[n+](N2CCOCC2)no1 | 0.385% [at 35.3 µM] | – |
| O=C1CCCCCCCCCCCN1 | – | inactive |
| C=C(C)CS(=O)(=O)O | -8.4% | – |
| Brc1c(NC2=NCCN2)ccc2nccnc12 | -3.91% [at 35.3 µM] | – |
| CCN1CCC[C@H]1CNC(=O)c1c(O)c(Cl)cc(Cl)c1OC | 1.16% [at 35.3 µM] | – |
| O=C(O)Cc1ccc(CCNS(=O)(=O)c2ccc(Cl)cc2)cc1 | 1.22% [at 35.3 µM] | – |
| CCOc1ccc(C(=O)OCCN(CC)CC)cc1 | -18.8% [at 35.3 µM] | – |
| CCOC(=O)CCC(C)=O | 0.694% | – |
| CCO[Si](CCC1CCC2OC2C1)(OCC)OCC (stereo not given) | -4.68% | – |
| CCN1CCC[C@H]1CNC(=O)c1cc(S(N)(=O)=O)ccc1OC | -0.911% [at 35.3 µM] | – |
| CC(C)=CCCC(C)CC(=O)O (stereo not given) | 2.77% | – |
| CCOC(=O)c1c(C)n(C)c2ccc(O)cc12 | -9.53% [at 35.3 µM] | – |
| COc1c(N2C[C@@H]3CCCN[C@@H]3C2)c(F)cc2c(=O)c(C(=O)O)cn(C3CC3)c12 | 4.81% [at 35.3 µM] | – |
| CC(C)OC(=O)c1ccccc1 | -7.73% | – |

Assay: A CellTox Green Cytotoxicity Assay to monitor cytotoxicity in HepG2 cells - 32 hour (AID 1224883); further: nearly all actives have a fitted effect of over 50% in size
Details: CellTox Green fluorescence; series mostly up to 76.8 µM; cytotoxicity increase: at the top concentration
Outline: as §1

| SMILES | cytotoxicity increase | Potency |
| --- | --- | --- |
| Nc1ccc(S(=O)(=O)Nc2ccnn2-c2ccccc2)cc1 | 3.28% [at 15.8 µM] | – |
| Nc1c2c(nc3ccccc13)CCCC2O (stereo not given) | 4.21% [at 35.3 µM] | – |
| C[N+](C)(C)CCCCCC[N+](C)(C)C | – | inactive |
| CCc1ccc(O)c(OC)c1 | -3.93% | – |
| OC(CCN1CCCCC1)(c1ccccc1)C1CC2C=CC1C2 (stereo not given) | 6.09% [at 35.3 µM] | – |
| C=CCS(=O)(=O)O | 13.7% | – |
| CN(C(=O)c1c(O)c2ccccc2n(C)c1=O)c1ccccc1 | -0.838% [at 35.3 µM] | – |
| COC(=O)CCSCCC(=O)OC | -5.95% | – |
| CC(C)(O)C(=O)c1ccccc1 | -11.8% | – |
| CCCCCOC(=O)CCCCC | -26.1% | – |
| OCCOc1ccc(OCCO)cc1 | 3.02% | – |
| N[C@H]1CN(c2c(F)cc3c(=O)c(C(=O)O)cn(C4C[C@H]4F)c3c2Cl)CC12CC2 (stereo not given in full) | 0.762% [at 35.3 µM] | – |
| COc1ccc2c(c1)c(CC(=O)OCC(=O)O)c(C)n2C(=O)c1ccc(Cl)cc1 | -2.47% [at 35.3 µM] | – |
| COc1ccc2c(c1)CCCC2=O | -0.82% [at 35.3 µM] | – |
| OC[C@]1(O)OC[C@@H](O)[C@H](O)[C@@H]1O | – | inactive |
| NC(=O)Nc1ccccc1 | -9.94% | – |
| CCS(=O)(=O)c1ccc(OC)c(C(=O)OC)c1 | -12.3% [at 35.3 µM] | – |
| COc1ccc(CCN(C)CCCC(C#N)(c2cc(OC)c(OC)c(OC)c2)C(C)C)cc1OC (stereo not given) | 27.5% [at 35.3 µM] | – |

| SMILES | cytotoxicity increase | Potency |
| --- | --- | --- |
| CCCC(=O)O[C@]1(C(=O)CO)CC[C@H]2[C@@H]3CCC4=CC(=O)CC[C@]4(C)[C@H]3[C@@H](O)C[C@@]21C | -18.2% [at 35.3 µM] | – |
| CCCCCCOC(=O)CCCCC(=O)OCCCCCC | -11.2% | – |
| CCOC(C)(C)C | -10.2% | – |
| CCO/C([O-])=N/c1c[n+](N2CCOCC2)no1 | -7.87% [at 35.3 µM] | – |
| O=C1CCCCCCCCCCCN1 | – | inactive |
| C=C(C)CS(=O)(=O)O | -17% | – |
| Brc1c(NC2=NCCN2)ccc2nccnc12 | 0.911% [at 35.3 µM] | – |
| CCN1CCC[C@H]1CNC(=O)c1c(O)c(Cl)cc(Cl)c1OC | 6.75% [at 35.3 µM] | – |
| O=C(O)Cc1ccc(CCNS(=O)(=O)c2ccc(Cl)cc2)cc1 | -6.98% [at 35.3 µM] | – |
| CCOc1ccc(C(=O)OCCN(CC)CC)cc1 | -12.2% [at 35.3 µM] | – |
| CCOC(=O)CCC(C)=O | -0.388% | – |
| CCO[Si](CCC1CCC2OC2C1)(OCC)OCC (stereo not given) | -11.9% | – |
| CCN1CCC[C@H]1CNC(=O)c1cc(S(N)(=O)=O)ccc1OC | -0.955% [at 35.3 µM] | – |
| CC(C)=CCCC(C)CC(=O)O (stereo not given) | 0.701% | – |
| CCOC(=O)c1c(C)n(C)c2ccc(O)cc12 | -3.6% [at 35.3 µM] | – |
| COc1c(N2C[C@@H]3CCCN[C@@H]3C2)c(F)cc2c(=O)c(C(=O)O)cn(C3CC3)c12 | -2.51% [at 35.3 µM] | – |
| CC(C)OC(=O)c1ccccc1 | -6.68% | – |
